Data published in PubChem BioAssay AID1117319 (Southern Research Institute, 2015).
Out of some 260,000 compounds screened, about 1,500 (0.58%) were called active. Inconclusive results (about 5%) are left out.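 How the source made its calls: active means inhibition above a set limit at one or more doses, reproduced on every date tested; inconclusive means results disagree between test dates, or hit never tested in dose response; inactive means the rest.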 Only a sample is shown. Entries with a potency or affinity are not part of this list.

These compounds were tested against Virion infectivity factor (Human immunodeficiency virus type 1 group M subtype B (isolate BH10)) + Virion infectivity factor (Human immunodeficiency virus type 1 group M subtype B (isolate BRU/LAI)) + Virion infectivity factor (Human immunodeficiency virus type 1 group M subtype B (isolate PCV12)) + Virion infectivity factor (Human immunodeficiency virus type 1 group M subtype B (isolate HXB2)) + DNA dC->dU-editing enzyme APOBEC-3G (Homo sapiens) (UniProt P69720+P69721+P69722+P69723+Q9HC16) (assay: inhibitors of Vif binding to APOBEC3G peptide, primary screen, biochemical, TR-FRET, GST-Vif 1-94, biotin-A3G peptide, dose response retest (AID 1117319;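 further: Vif residues 1-94 fused to GST binding biotinylated APOBEC3G peptide 110-148; 0% = full assay without inhibitor and 100% = GST in place of GST-Vif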)). Conditions: hits give high values.

inhibition, inactive:
CN(C)/C=C/C(=O)c1ccc(Br)cc1 -1.28%
O=C(NCCO)C1COc2ccccc2O1 (stereo not given) -2.17%
O=C(CSc1nnnn1C1CC1)N1CCN(c2ccccc2F)CC1 -1.62%
On1nnc2c3ccccc3c3ccccc3c21 0.98%
O=C(O)C1CCCCN1C(=O)c1ccc(S(=O)(=O)N2CCCCCC2)cc1 (stereo not given) -3.6%
COc1ccc2c(c1)CCCC(Br)C2=O (stereo not given) 11.8%
COc1cc2c(cc1OC)C(=O)CCC2 -1.94%
O=C(O)c1cccc2c1C(=O)c1ccc(N3CCN(Cc4ccc5c(c4)OCO5)CC3)cc1S2(=O)=O 1.13%
Cc1cccc2cc(CN(CCCO)C(=O)Nc3ccc(Cl)cc3)c(=O)[nH]c12 13.2%
C/C(=N\NC(=O)c1cc(C2CC2)nc2ccccc12)c1ccc(C)s1 5.05%
CCC(C)C1=CC(=Nc2c(C)n(C)n(-c3ccccc3)c2=O)C=C(C(C)CC)C1=O (stereo not given) 9.76%
CC1=CC(=Nc2c(C)n(C)n(-c3ccccc3)c2=O)C=C(C)C1=O 16.9%
Cc1c(N=c2c(=O)c3ccccc3c2=O)c(=O)n(-c2ccccc2)n1C 23.7%
Cc1c(N=C2C=CC(=O)c3ccccc32)c(=O)n(-c2ccccc2)n1C 25%
CC(=O)NC1=NN(C(C)=O)C(C)(c2cccs2)S1 (stereo not given) 2.86%
Cc1cc(=O)oc2cc(NC(=O)c3ccnn3C)ccc12 -5.65%
Cc1ccc(C)c(Cn2nnc3c(=O)[nH]c(C4CCN(S(=O)(=O)c5ccc(S(=O)(=O)NC6CC6)cc5)CC4)nc32)c1 -11.5%
O=C(CN1CCN(S(=O)(=O)c2ccc(Cl)s2)CC1)N1CCOCC1 7.26%
O=C(CN1CCN(S(=O)(=O)c2ccc(Cl)cc2)CC1)NCc1cccs1 0.29%
CC(C)Nc1nc(-c2ccccc2)nnc1-c1ccccc1 -7.57%
O=C(O)/C=C/C(=O)Nc1ccc(SC(F)(F)C(F)(F)C(F)(F)F)cc1 -1.48%
CCN(CC)CCN1C(=O)c2ccccc2NC1c1ccc(C)cc1 (stereo not given) 0.09%
CCN(CC)CCN1C(=O)c2ccccc2NC1c1ccc(F)cc1 (stereo not given) 1.63%
CC/C(C)=N/Nc1ccc(S(=O)(=O)N2CCCC2)cc1[N+](=O)[O-] 0.9%
CC1CCN(C(=O)c2ccc(CNc3c(N4CCCC4)c(=O)c3=O)cc2)CC1 5.36%
CC1CCCN(C(=O)c2ccc(CNc3c(N4CCCCC4)c(=O)c3=O)cc2)C1 (stereo not given) 4.47%
Cn1c(N)c(C(=O)COC(=O)C2CCC(C(C)(C)C)CC2)c(=O)n(C)c1=O (stereo not given) 15.1%
Cn1c(N)c(C(=O)COC(=O)C2CCCC2)c(=O)n(C)c1=O 0.6%
COc1ccc(S(=O)(=O)N2CCC3(CC2)CC(=O)c2ccccc2O3)cc1OC 5.1%
CCN1C(=O)S/C(=C\c2ccc(N3CCOCC3)cc2C)C1=O 15.3%
C=CCN1C(=O)S/C(=C\c2ccc(N3CCOCC3)cc2C)C1=O -1.96%
Cc1cc(=O)oc2c(CN3CCN(C)CC3)c(O)c(Cl)cc12 -0.71%
COc1ccccc1NC(=S)NN1CCN(C)CC1 -0.89%
O=C(Nc1ccc2ccccc2c1)c1cccnc1 -0.18%
Nc1ccc(C(=O)Nc2ccc3nc(-c4cccnc4)[nH]c3c2)cc1 1.2%
CC/C(=N\NC(=O)CSc1ncccn1)c1ccc2c(c1)OCCO2 4.58%
COc1ccc(-n2c(Cc3cc(=O)[nH]c(=O)[nH]3)nnc2SCC(=O)NC2CCCC2)cc1 2.26%
COc1ccc2cc(CN(Cc3ccco3)C(=S)NCC3CCCO3)c(=O)[nH]c2c1 (stereo not given) -22.6%
CC(=O)Nc1ccc(S(=O)(=O)N2CCc3ccccc3C2)cc1 21.6%
O=C(O)Cc1ccc(N=Cc2c(O)ccc3ccccc23)cc1 5.87%
NS(=O)(=O)c1ccc(N=Nc2c(O)c(C(=O)O)cc3ccccc23)cc1 24.6%
Cn1cnnc1SCC(=O)Nc1ccccc1C(=O)NC1CCCC1 7.03%
CC(=O)Nc1cccc(C(=O)NCC2(N3CCCCC3)CCCCC2)c1 3.75%
COc1ccc(Oc2ccc(C(F)(F)F)cc2NC(=O)c2ccc(OC)cc2)cc1 -13.5%
CN1CCN(c2ncc(CN3C(=O)c4ccccc4C3=O)s2)CC1 1.36%
O=Cc1cnc(N2CCCCC2)s1 -7.46%
Cc1ccccc1N1C(=O)C(Cl)=C(N2CCCCCC2)C1=O 4.9%
CC(=O)c1cnc(N(C)C)s1 -3.71%
Clc1cccc2sc(N3CCCCC3)nc12 0.64%
CN1CCN(C2=C(Cl)C(=O)N(C3CCCCC3)C2=O)CC1 20.6%
O=C(CN1CCc2ccccc21)NN1CC(=O)N(c2ccccc2)CC1=O 1.28%
CCOC(=O)c1ccc(NCc2ccncc2)cc1 -1.73%
COC(CN1CCc2c(C)nc3c(C#N)cnn3c21)OC 1.49%
CN(C)S(=O)(=O)c1cc(NC(=O)[C@H](Cc2ccccc2)N2C(=O)c3ccccc3C2=O)ccc1Cl 15.5%
NC(=O)c1sc2nc(-c3ccco3)ccc2c1N 25.6%
Nc1c(C(=O)Nc2ccc(Br)cc2)sc2nc(-c3ccco3)ccc12 4.88%
Cc1ccc(-c2nnc(SCc3ccc(C#N)cc3)n2Cc2ccco2)cc1 21.2%
N#Cc1ccc(CSc2nnc(-c3ccccc3)n2Cc2ccco2)cc1 3.24%
COc1cccc(C(=O)OC(C)CN2CCCC2)c1 (stereo not given) 2.26%
COc1ccc(CCC(=O)N2CCN(S(=O)(=O)c3ccc4ccccc4c3)CC2)cc1 -2.65%
O=C1c2ccccc2C(O)(c2ccccc2)N1C1CC1 (stereo not given) 18.6%
COc1cc(C(=O)OCCCN2CCOCC2)ccc1O 5.32%
COc1cc(C(=O)OCCN2CCOCC2)ccc1O 6.52%
CCNc1nc(SC(C)C(=O)OC)nc(N2CCOCC2)n1 (stereo not given) 2.4%
COc1ccc(N2CS(=O)(=O)/C(=C/N(C)C)C2=O)cc1 9.06%
COCCCNC(=S)Nc1ccc2nc3n(c(=O)c2c1)CCCCC3 -4.36%
CCn1c(O)c(C=NC2CCCC2)sc1=S 5.46%
Oc1ccc(C=NC2CCCCC2)c(O)c1 21.7%
CCOC(=O)N1CCC(N2CC34C=CC(O3)C(C(=O)Nc3ccc(F)cc3)C4C2=O)CC1 (stereo not given) 5.89%
Cc1ccc(N2C(=O)Nc3cc(Cl)c(Cl)cc3N2O)cc1Cl 4.32%
CCN1CCN(CC(=O)Nc2cc(S(=O)(=O)N3CCCCC3)ccc2Cl)CC1 -1.15%
CC(C)(C)n1nnnc1C(c1ccc2ncccc2c1)N1CCC(O)CC1 (stereo not given) -3.23%
CN(C)N1C(N)=C(C#N)C(c2cccc([N+](=O)[O-])c2)C2=C1CC(C)(C)CC2=O (stereo not given) -5.57%
COc1ccc(C)c2sc(N(CCCN(C)C)C(=O)c3ccc(S(=O)(=O)N(C)C)cc3)nc12 -2.34%
CCn1c2ccccc2c2cc(NC(=O)c3cccc([N+](=O)[O-])c3C)ccc21 -6.86%
CCn1c2ccccc2c2cc(NC(=O)c3ccc(C)c([N+](=O)[O-])c3)ccc21 8.31%
C=CCCCN(Cc1ccccc1)S(=O)(=O)c1ccccc1Br -1.22%
COc1ccc(C(=O)COC(=O)c2cccc(-n3cnnn3)c2)c(OC)c1 3.56%
COC(=O)c1cccc(-n2cnnn2)c1 22.2%
CCOC(=O)c1cc(-c2ccc(OC)cc2F)nc2c1c(C)nn2CCC#N 15.4%
CC1=C(C(=O)OCc2ccccc2)C(c2cccs2)N2C(=O)CCSC2=N1 (stereo not given) -5.63%
CCOC(=O)CCn1cnc2ccc([N+](=O)[O-])cc2c1=O 10.2%
Cc1ccc(-c2ccc(=O)n(CCC(=O)N3CCN(c4cccc(C)c4)C(C)C3)n2)cc1 (stereo not given) 1.97%
CCOC(CNC(=O)c1cccc([N+](=O)[O-])c1)OCC 8.25%
O=C1CC(Sc2ncccc2C(=O)O)C(=O)N1 (stereo not given) 5.46%
Cc1cccc2c1NC(=O)C2(O)N1CCCC(C)C1 (stereo not given) 7.4%
C/C(=N\Oc1cccc(F)n1)c1ccc(Cl)cc1Cl -2.41%
CC(C)c1ccc(S(=O)(=O)N2CCN(CC(=O)c3ccc(O)c(O)c3)CC2)cc1 24.8%
O=C(CN1CCN(S(=O)(=O)c2ccc(Br)cc2)CC1)c1ccc(O)c(O)c1 23.1%
COc1cc(/C=C2\CC(C(C)(C)C)C/C(=C\c3cc(OC)c(OC)c(OC)c3)C2=O)cc(OC)c1OC (stereo not given) 2.75%
CC(C)(C)C1C/C(=C/c2ccccn2)C(=O)/C(=C/c2ccccn2)C1 (stereo not given) 2.61%
CCC1C/C(=C\c2cccnc2)C(=O)/C(=C/c2cccnc2)C1 (stereo not given) 9.28%
CC1C/C(=C/c2ccccn2)C(=O)/C(=C/c2ccccn2)C1 (stereo not given) 19.4%
CC1C/C(=C/c2ccncc2)C(=O)/C(=C/c2ccncc2)C1 (stereo not given) 25.8%
CC12CCCC(=O)C1CCC(=Cc1ccco1)C2=O (stereo not given) 2.03%
